Bioassay records as filed in PubChem BioAssay.
F508del corr = correctors of CFTR F508del function in bronchial epithelial cells. CFBE cells, YFP halide quenching; stimulated with forskolin plus potentiator P3; % fluorescence drop versus neutral controls. activity (quench increase), % at 7.58 µM. hit rate 0.36% among 350,000;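 active means mean added fluorescence quench of at least 8% versus neutral control, with both replicates also reaching 8%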;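 further: cells transiently co-express mutant CFTR-F508del with the halide-sensitive YFP; corrector assay measuring rescue of mutant channel to the surface after 24 h compound exposure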
EWS-Fli block = inhibitors of EWS/Fli oncoprotein transcriptional activity; A673 NR0B1-luciferase reporter, viability-normalised; inhibition, % at 12.6 µM; hit rate 0.67% among 350,000; AID 651661;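 active means mean inhibition of at least 50% after viability correction, with every replicate also passing that limit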;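 further: firefly luciferase signal divided by Alamar Blue viability fluorescence both relative to DMSO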
Env fusion inh = blocks HIV Env-driven cell-cell fusion | HeLa-JRFL Env/CEM21 cell fusion, luciferase | inhibition, % at 12.3 µM | hit rate 1.1% among 360,000 | AID 651610;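 active means mean replicate inhibition score of at least 50 and every replicate individually at or above 50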;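 further: 0% = plate neutral controls and 100% = maraviroc near 300 nM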
PGC1a acetyl inh = PGC1a acetylation modulation, inhibitor mode; hit rate 0.17% among 350,000; AID 651687; U2OS PGC1a acetylation, AlphaScreen anti-acetyl-lysine; with virally co-expressed GCN5 acetyltransferase; inhibition, % at 15.6 µM;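 active means every replicate shows inhibition of at least 40%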;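 further: 0% = neutral control wells and 100% = positive control wells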
GSIS activator = GLuc luminescence reporter in INS-1E cells, primary screen for activators of glucose-dependent secretion of insulin | INS-1E GLuc reporter insulin secretion, 2-3 h | activation, % at 16.6 µM | hit rate 0.61% among 370,000 | AID 743287;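 active means lowest replicate activation of at least 40%, so every replicate reaches that level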;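 further: 0% = median of neutral control wells and 100% = median of IBMX positive control wells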
PAX8 reporter = PAX8 transcriptional activity inhibition; RMG-I TPO-luciferase reporter, SteadyGlo, 24 h; inhibition, % at 12.6 µM; hit rate 1.2% among 360,000;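 active means mean replicate inhibition at least 60% with every replicate also reaching 60%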;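 further: luciferase light reporting Pax8 driven TPO promoter activity; plate controls were median of neutral control wells for no effect and mitoxantrone controls for full effect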
An asterisk follows results filed as active; ? = inconclusive; nt = no result shown; [ ] = remark or other dose. Shown are actives, neighbours in structure and some others; about 2.7% of the full set was active somewhere.

SMILES	F508del corr	EWS-Fli block	Env fusion inh	PGC1a acetyl inh	GSIS activator	PAX8 reporter
O=C(C[C@@H]1C[C@@H]2c3cc(NC(=O)CC4CC4)ccc3O[C@@H]2[C@H](CO)O1)NCc1ccc2c(c1)OCO2	-2	-1	-3[16.7 µM]	-5	-5	-10
COCC(=O)N1CC[C@H]2[C@H](CO)Nc3ccc(C#Cc4ccccc4)cc3[C@H]21	1	-11	nt	-15	0	-15
CC(C)N(CCCNC(=O)c1ccc(CS(=O)(=O)c2c(Cl)cccc2Cl)o1)Cc1ccccc1	-1	3	7	-2	-8	62*
CCOC1CCCC(n2cnc3c(=S)nc[nH]c32)O1 (stereo unspecified)	1	-1	6	5	5	83*
C[C@H](CO)N1C[C@H](C)[C@H](CN(C)Cc2ccc3c(c2)OCO3)OCCCC[C@H](C)Oc2ccc(NC(=O)Nc3ccc(C(F)(F)F)cc3)cc2C1=O	2	76*	61*[16.7 µM]	-9	4	108*
COc1cccc(/C=C2/Sc3ccc(C(=O)NCCN4CCCCCC4)cc3NC2=O)c1	3	nt	9	-31	-22	97*
CNC[C@@H](Cc1ccccc1)NC[C@@H](CC1CCCCC1)NCCCc1ccccc1	2	44	103*	-55	89*	74*
Cc1noc(C)c1S(=O)(=O)N(C)C[C@H]1OCCCC[C@@H](C)Oc2ccc(NS(=O)(=O)c3ccc(Cl)cc3)cc2C(=O)N([C@@H](C)CO)C[C@@H]1C	4	13	7[16.7 µM]	-14	-14	88*
CN1C(=O)c2cc(NC(=O)Nc3cccc(Cl)c3)ccc2OC[C@@H]2O[C@@H](CC(=O)NCCc3ccncc3)CC[C@H]21	-2	-16	nt	-3	-6	74*
CC1(C)Cc2nc(-c3ccccc3)nc(SCC(=O)N3CCOCC3)c2CO1	0	nt	11	11	-9	5
O=c1[nH]c2nc(Cl)nc(Cl)c2[nH]1	2	8	nt	74*	18	-3
COc1ccc2c3c([nH]c2c1)[C@H](CO)N(S(=O)(=O)c1cn(C)cn1)CC31CCN(CC2CCCC2)CC1	0	7	nt	nt	2	-31
C[C@H](CO)N1C[C@H](C)[C@H](CN(C)Cc2ccccc2)Oc2ccc(NC(=O)Nc3cccc4ccccc34)cc2CC1=O	0	2	60*[16.7 µM]	nt	-4	24
COc1ccc(/C=N/Nc2cc(C)nc3c(C)cccc23)cc1	-14	67*	-9	nt	1	16
CN1/C(=C\C=C2/C(=O)Oc3ccccc3C2=O)C(C)(C)c2ccccc21	4	-113	-2	nt	-10	-81
C/C=C/c1ccccc1[C@@H]1[C@@H](CO)N(C(=O)Cc2ccccn2)[C@H]1C#N	0	-1	nt	5	14	nt
COc1cc(O)c(C(C)=O)c2c1C=CC(C)(C)O2	-2	-75	nt	-1	-4	nt
COc1ccc2[nH]c3c(C)c4ccncc4c(C)c3c2c1	16*	59*	nt	37	nt	nt
C=C1C(=O)[C@]23C[C@H]1CCC2[C@]1(C)CCC[C@@](C)(C(=O)O)C1C[C@@H]3O (stereo partly specified)	-30	40	9	?	16	117*
c1ccc(-c2sc3ccccc3c2-c2ccc(OCCN3CCCCC3)cc2)cc1	1	13	12	2	-40	-4
COc1ccccc1CN1[C@@H](CO)[C@@H]2c3ccccc3N(C(=O)C3CCCCC3)C[C@@H]21	1	22	nt	-29	-20	20
COCCNC(=O)c1cc(S(=O)(=O)N(C)C2CCCCC2)ccc1Cl	1	0	57*	4	-7	-15
O=C(CN1CCOCC1)N[C@H]1CC[C@@H](CCNC(=O)C2CCCC2)O[C@@H]1CO	0	2	-10[16.7 µM]	5	12	1
Cc1cccc(Oc2ccc(NC(=O)c3ccccc3C(=O)O)cc2)c1C	3	12	3	0	-10	1
C[C@@H]1CCCCO[C@H](CN(C)Cc2ccc3c(c2)OCO3)[C@H](C)CN([C@@H](C)CO)C(=O)c2cc(NC(=O)Nc3ccc(C(F)(F)F)cc3)ccc2O1	0	75*	15[16.7 µM]	-6	-8	63*
SMILES	F508del corr	EWS-Fli block	Env fusion inh	PGC1a acetyl inh	GSIS activator	PAX8 reporter
Cc1ccc(C(=O)OCC(=O)N2c3ccccc3NC(=O)C2(C)C)cc1S(=O)(=O)N1CCCCC1	-2	18	59*	-4	16	22
CC1=NN(c2ccccc2)C(=O)/C1=C/C=C/c1ccc(N(C)C)cc1	1	-27	-17	nt	5	0
O=C(/C=C/c1ccc([N+](=O)[O-])cc1)c1ccccc(=O)c1O	4	61*	-272	-7	-17	7
CCOC(=O)c1cc([N+](=O)[O-])cc([N+](=O)[O-])c1Sc1ncnc2nc[nH]c12	4	44	-13	6	-47	25
CCOc1ccc(CCNC(=O)CSc2cc(=O)n(C)c3ccccc23)cc1OCC	nt	nt	10	4	57*	0
CCN(CC(O)c1cccc(O)c1)C(=O)C12CC3CC(CC(C3)C1)C2 (stereo unspecified)	0	7	74*	-20	-30	-1
CCN(CC(=O)Nc1cc(Cl)ccc1-n1cncn1)Cc1nc2ccccc2c(=O)[nH]1	14*	4	6	6	10	14
C[C@H](CO)N1C[C@H](C)[C@@H](CN(C)S(=O)(=O)c2ccc(-c3ccccc3)cc2)OCc2cnnn2CCCC1=O	1	4	nt	-2	-14	4
COc1ccc(CC(N)c2csc(NC(=O)Nc3ccccc3Oc3ccccc3)n2)cc1 (stereo unspecified)	0	26	100*	nt	11	3
COc1ccc2c(c1)C(CC(C)=O)N(c1ccc(-c3cnc(OC)nc3)cc1)C(c1ccsc1)=C2 (stereo unspecified)	0	15	-96	nt	4	12
O=C(Nc1ccc(CN2CCOCC2)cc1)c1ccc(F)cc1	-1	-82	-52	54*	7	-108
CC(=O)NC[C@H]1O[C@@H](n2ccc(N)nc2=O)[C@H](O)[C@@H]1O	0	-5	nt	5	3	-10
C=CCNc1ncnc2c1ncn2C1OC(CO)C(O)C1O (stereo unspecified)	nt	nt	nt	1	nt	nt
CC(C)NC(=O)Nc1ccc2c(c1)C(=O)N([C@H](C)CO)C[C@H](C)[C@H](CN(C)S(=O)(=O)c1ccccc1)O2	-2	-1	nt	-6	-3	-5
CCOc1ncccc1C(=O)OCC(=O)NCCc1ccc(S(N)(=O)=O)cc1	5	6	9	nt	40*	-2
Cc1ccc(Cl)cc1-n1c(SCC(=O)NCCC2=CCCCC2)nc2n[nH]c(C)c2c1=N	-2	nt	14	4	-2	21
CCCNC(=O)[C@H]1[C@H](CO)[C@H]2Cn3c(ccc(C4=CCCC4)c3=O)[C@@H]1N2C(=O)CC1CC1	0	-6	nt	nt	-6	-12
Cc1nnc(SCC(=O)N2CCC(c3noc4ccc(F)cc34)CC2)s1	0	-7	nt	57*	7	nt
Cc1ccc(C)c(-c2cc(C(=O)Nc3cccc(C(=O)O)c3)c3ccccc3n2)c1	-1	4	-9	-4	8	83*
Cc1cc(N/N=C/c2ccc(O)cc2O)nc(N2CCOCC2)n1	0	-10	-4	-4	20	-18
